From PubChem BioAssay (Tox21) come the findings set out here.

Experiment [1] has as its target Luciferin 4-monooxygenase (Photinus pyralis) (UniProt P08659). As to the kind of experiment: qHTS assay to identify small molecule inhibitors of firefly luciferase (AID 1224835). Note: nearly all actives have a fitted effect of over 25% in size. Note: potency is the fitted concentration of half-maximal effect. Put shortly:
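Inhibition of purified Photinus luciferase is measured by luminescence. Substrate levels (D-luciferin, ATP) sit at their KM values. Each compound is tested in a concentration series.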
(Quantitative high-throughput screening tests each substance at several concentrations.)

Experiment [2] in a line: qHTS assay to identify small molecule agonists of the constitutive androstane receptor (CAR) signaling pathway - cell viability counter screen (AID 1224836). Note: nearly all actives have a fitted effect of over 45% in size. Note: potency is the fitted concentration of half-maximal effect. Put shortly: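 Multiplexed viability check: HepG2-CYP2B6-hCAR cells, 15-point compound dosing, 0.75 uM PK11195 final, 23 h at 37 C, CellTiter-Fluor fluorescence.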
Experiment [3] in a line: qHTS assay to identify small molecule antagonists of the constitutive androstane receptor (CAR) signaling pathway - cell viability counter screen (AID 1224837). Note: nearly all actives have a fitted effect of over 45% in size. Note: potency is the fitted concentration of half-maximal effect. Put shortly:
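HepG2 cells stably expressing hCAR and a CYP2B6-2.2kb reporter were plated and pre-incubated 4 hr at 37 C/5% CO2, then given compounds at 15 concentrations plus 50 nM CITCO (final). After 23 hr, viability was read by CellTiter-Fluor fluorescence.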

The target of experiment [4] is Nuclear receptor subfamily 1 group I member 3 (Homo sapiens) (UniProt Q14994). As to the kind of experiment: qHTS assay to identify small molecule antagonists of the constitutive androstane receptor (CAR) signaling pathway (AID 1224838). Note: nearly all actives have a fitted effect of over 40% in size. Note: potency is the fitted concentration of half-maximal effect. Put shortly: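 HepG2 cells stably co-transfected with hCAR and a CYP2B6-2.2kb luciferase reporter were seeded 4 h before compound addition at 15 concentrations. Cells were stimulated with 50 nM CITCO (final) for 24 h at 37 C; luciferase luminescence was then read.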

The target is the same in experiment [5]. The experiment in a line: qHTS assay to identify small molecule agonists of the constitutive androstane receptor (CAR) signaling pathway (AID 1224839). Note: nearly all actives have a fitted effect of over 15% in size. Note: potency is the fitted concentration of half-maximal effect. Put shortly:
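Using human hepatoma HepG2 cells engineered with hCAR and a CYP2B6-2.2kb reporter, 15-concentration compound series were incubated 24 h alongside PK11195 at 0.75 uM final, with luminescence quantified afterwards.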

Experiment [6] can be described thus: qHTS assay to identify small molecule antagonists of the estrogen related receptor signaling pathway with the pleiotropic PPARgamma coactivator (PGC) from Tox21 10K library - cell viability counter screen (AID 1224840; active = well fitted cell-killing curve with a large enough effect in the repeat runs, not every such curve was filed as active; note: nearly all actives have a fitted effect of over 40% in size; note: potency is the fitted concentration of half-maximal effect). Put shortly: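 PGC/ERR cells were seeded at 2,000 cells/well and left 6 hours at 37 C/5% CO2 before pin-tool addition of compounds in DMSO. After 17.5 hours at 37 C, CellTiter-Fluor was added and fluorescence read 30 minutes later.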

Experiment [7] addresses Thyrotropin receptor (Homo sapiens) (UniProt P16473). The experiment in a line: qHTS assay to identify small molecule agonists of the thyroid stimulating hormone receptor (TSHR) signaling pathway (AID 1224843; calls by dose curve; note: nearly all actives have a fitted effect of over 45% in size). Put shortly:
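Screening of the Tox21 10K collection used HEK293 cells engineered with TSHR at 800 cells per well. After a 30-min room-temperature compound exposure, HTRF cAMP reagents were added and fluorescence recorded 1 h later.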

The nature of experiment [8]: qHTS assay to identify small molecule agonists of the hypoxia (HIF-1) signaling pathway - cell viability counter screen (AID 1224844; calls by dose curve; note: nearly all actives have a fitted effect of over 50% in size; note: potency is the fitted concentration of half-maximal effect). Put shortly: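 HRE-bla ME-180 cells in medium with 0.5% dialyzed FBS were preincubated 5 hrs at 37C, exposed to compounds for 17 hrs, then viability was read as CellTiter-Glo luminescence after 30 min at room temperature, in the reporter wells.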

Experiment [9] can be described thus: qHTS assay to identify small molecule agonists of H2AX (AID 1224845; active = well fitted activation curve with a large enough effect in the signal ratio in the repeat runs, not every such curve was filed as active; the % refers to the signal ratio). Put shortly:
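Phospho-H2AX Ser139 measured by HTRF (ex 320 nm; em 665 and 620 nm) after 24 hr antibody incubation. Compounds, 15 concentrations, 0.76% DMSO, were applied to CHO-K1 cells for 3hr at 37C before lysis.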

Experiment [10] in a line: qHTS assay to identify small molecule agonists of the hypoxia (HIF-1) signaling pathway (AID 1224846; active = well fitted activation curve with a large enough effect in the signal ratio in the repeat runs, not every such curve was filed as active; the % refers to the signal ratio). Put shortly: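 HRE-bla ME-180 cells (beta-lactamase reporter under hypoxia response element) were plated at 2,000 cells/well in medium with 0.5% dialyzed FBS, rested 5 hrs, then given compounds in DMSO for 17 hrs at 37C, 5% CO2. Reporter induction was read with CCF4-AM FRET substrate.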

Experiment [11] is described as follows: qHTS assay to identify small molecule agonists of H2AX - cell viability counter screen (AID 1224847; calls by dose curve; note: nearly all actives have a fitted effect of over 30% in size; note: potency is the fitted concentration of half-maximal effect). Put shortly:
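After overnight plating of 1000 CHO-K1 cells per well, a 15-concentration compound series was applied for 3 hr at 37C. Luminescence from CellTiter-Glo, read following 30 min at room temperature, reflected cell viability.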

Experiment [12] in a line: qHTS RealTime-Glo MT Cell Viability Assay in HepG2 cells - 24 hour (AID 1224867). Note: nearly all actives have a fitted effect of over 50% in size. Note: potency is the fitted concentration of half-maximal effect. Put shortly: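 qHTS, HepG2, 600 cells/well, RealTime-Glo (NanoLuc + prosubstrate) added with cells; 5 h preincubation; DMSO compound addition; 37 C; luminescence at 0/8/16/24/32/40 h.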
A short description of experiment [13]: qHTS RealTime-Glo MT Cell Viability Assay in HEK293 cells - 32 hour (AID 1224868). Note: nearly all actives have a fitted effect of over 50% in size. Note: potency is the fitted concentration of half-maximal effect. Put shortly:
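Assay medium contained NanoLuc luciferase plus cell-permeant prosubstrate, added with HEK293 cells at 600 cells/well. After 5 h at 37 C/5% CO2 compounds were added; plates stayed at 37 C for 40 h with serial luminescence reads.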

The nature of experiment [14]: A CellTox Green Cytotoxicity Assay to monitor cytotoxicity in HEK293 cells - 0 hour (AID 1224869). Note: nearly all actives have a fitted effect of over 50% in size. Put shortly:
(§1)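 HEK293 cells premixed with CellTox Green dye were seeded at 600 cells/well and left 5 h at 37 C/5% CO2 before pin transfer of 23 nL compound in DMSO. Fluorescence from dye bound to dead-cell DNA was read during 40 h treatment.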

The nature of experiment [15]: qHTS assay to identify small molecule agonists of the estrogen related receptor signaling pathway with the pleiotropic PPARgamma coactivator (PGC) from Tox21 10K library (AID 1224842). Note: nearly all actives have a fitted effect of over 15% in size. Put shortly:
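Luminescence from One-Glo (30 min, room temperature) measured after PGC/ERR cells had 18 h at 37 C with pinned compound (23 nL in DMSO). Cells had been seeded at 2,000 per well and pre-incubated 6 h.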

A short description of experiment [16]: qHTS assay to identify small molecule antagonists of the estrogen related receptor (ERR) signaling pathway from Tox21 library (AID 1224848). Note: nearly all actives have a fitted effect of over 50% in size. Note: potency is the fitted concentration of half-maximal effect. Put shortly:
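Antagonist-mode screen of the Tox21 10K library in an NTP-provided ERR reporter cell line; 18 h compound exposure at 37 C, luminescence measured with ONE-Glo.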

Experiment [17] can be described thus: qHTS assay to identify small molecule agonists of the estrogen related receptor (ERR) signaling pathway from Tox21 library (AID 1224849; calls by dose curve; note: nearly all actives have a fitted effect of over 15% in size). The settings on record: ERR reporter cell line, ONE-Glo luciferase, 18 h; at 92.4 µM (top of the series) unless noted. Put shortly:
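ERR reporter cell line (NTP) seeded, rested 6 h at 37 C/5% CO2, then pinned with Tox21 compounds in DMSO. After 18 h at 37 C, ONE-Glo luciferase luminescence was read following 30 min at room temperature.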

A short description of experiment [18]: qHTS RealTime-Glo MT Cell Viability Assay in HepG2 cells - 40 hour (AID 1224870). Note: nearly all actives have a fitted effect of over 50% in size. Note: potency is the fitted concentration of half-maximal effect. Put shortly:
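Real-time viability: cells seeded at 600 per well together with NanoLuc and cell-permeant prosubstrate, compounds added after 5 h incubation. Luminescence tracked at 0, 8, 16, 24, 32 and 40 h of exposure.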

Experiment [19] in a line: A CellTox Green Cytotoxicity Assay to monitor cytotoxicity in HEK293 cells - 40 hour (AID 1224871). Note: nearly all actives have a fitted effect of over 45% in size. Note: potency is the fitted concentration of half-maximal effect. Put shortly: as §1
Experiment [20] can be described thus: qHTS assay to identify small molecule antagonists of the estrogen related receptor signaling pathway with the pleiotropic PPARgamma coactivator (PGC) from Tox21 10K library (AID 1224841; call rule not given here). Put shortly:
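PGC/ERR reporter cells were seeded at 2,000 cells/well and held 6 hours at 37 C/5% CO2 before pin-tool addition of compounds in DMSO. After 18 hours at 37 C, One-Glo was added and luminescence read after 30 minutes at room temperature.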

Unmarked numbers belong to inactive results. Results filed as inconclusive are left out. Calls of active or inactive are those of the source. Unless noted, calls come from the whole dose curve; as a rule, active = well fitted curve in the direction sought with a large enough effect in the repeat runs; inconclusive = weak or mixed curves; inactive = no such curve, though single readings can be large; an effect the other way counts as inactive or inconclusive.
% is set by controls: 0 for no effect and ±100 for the full control effect.

Sequence of Luciferin 4-monooxygenase (Photinus pyralis) (P08659 whole entry, looked up): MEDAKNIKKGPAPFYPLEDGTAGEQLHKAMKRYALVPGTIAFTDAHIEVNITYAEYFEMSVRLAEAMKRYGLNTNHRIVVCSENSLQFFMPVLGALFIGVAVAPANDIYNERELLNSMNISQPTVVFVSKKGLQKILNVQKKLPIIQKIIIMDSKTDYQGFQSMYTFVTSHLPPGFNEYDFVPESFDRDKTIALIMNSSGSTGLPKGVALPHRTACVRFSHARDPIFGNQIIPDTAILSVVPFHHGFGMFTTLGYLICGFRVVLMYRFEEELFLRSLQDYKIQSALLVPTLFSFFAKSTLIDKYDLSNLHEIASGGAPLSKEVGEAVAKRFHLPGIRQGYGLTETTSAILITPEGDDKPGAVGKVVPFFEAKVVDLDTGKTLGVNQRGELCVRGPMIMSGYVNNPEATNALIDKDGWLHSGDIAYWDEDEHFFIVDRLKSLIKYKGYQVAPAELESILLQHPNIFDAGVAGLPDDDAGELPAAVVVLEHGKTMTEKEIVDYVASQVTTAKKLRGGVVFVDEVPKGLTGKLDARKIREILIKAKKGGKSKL
Sequence of Thyrotropin receptor (Homo sapiens) (P16473 whole entry, looked up): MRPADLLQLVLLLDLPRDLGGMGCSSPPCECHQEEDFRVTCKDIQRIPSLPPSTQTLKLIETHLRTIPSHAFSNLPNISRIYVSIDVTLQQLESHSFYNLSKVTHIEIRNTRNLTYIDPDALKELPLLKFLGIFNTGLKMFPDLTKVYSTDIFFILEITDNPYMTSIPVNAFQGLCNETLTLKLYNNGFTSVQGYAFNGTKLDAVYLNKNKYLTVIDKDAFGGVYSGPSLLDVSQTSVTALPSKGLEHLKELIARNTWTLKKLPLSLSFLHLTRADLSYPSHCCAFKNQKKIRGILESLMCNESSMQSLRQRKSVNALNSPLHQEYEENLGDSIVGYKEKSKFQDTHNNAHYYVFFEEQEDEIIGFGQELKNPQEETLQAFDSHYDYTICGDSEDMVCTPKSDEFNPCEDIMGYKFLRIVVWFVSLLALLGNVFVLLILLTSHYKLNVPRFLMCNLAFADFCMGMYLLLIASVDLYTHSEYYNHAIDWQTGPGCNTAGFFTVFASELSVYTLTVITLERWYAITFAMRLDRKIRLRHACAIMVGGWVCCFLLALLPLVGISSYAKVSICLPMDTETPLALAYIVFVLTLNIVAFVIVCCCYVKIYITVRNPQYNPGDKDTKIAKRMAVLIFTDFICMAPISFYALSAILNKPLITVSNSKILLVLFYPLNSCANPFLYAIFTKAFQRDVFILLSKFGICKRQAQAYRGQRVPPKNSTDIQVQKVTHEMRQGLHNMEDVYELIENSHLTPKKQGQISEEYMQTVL
Sequence of Nuclear receptor subfamily 1 group I member 3 (Homo sapiens) (Q14994 whole entry, looked up): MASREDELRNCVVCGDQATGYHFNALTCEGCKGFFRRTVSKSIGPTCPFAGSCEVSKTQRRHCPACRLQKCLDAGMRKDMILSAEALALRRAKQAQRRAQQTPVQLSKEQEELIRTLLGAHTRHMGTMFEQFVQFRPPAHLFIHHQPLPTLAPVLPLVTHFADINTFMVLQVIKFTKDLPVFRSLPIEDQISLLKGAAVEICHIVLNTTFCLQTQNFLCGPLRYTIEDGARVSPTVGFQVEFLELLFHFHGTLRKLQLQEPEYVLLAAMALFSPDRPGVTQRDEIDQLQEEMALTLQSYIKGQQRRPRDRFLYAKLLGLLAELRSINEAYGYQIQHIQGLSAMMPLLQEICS

In the case of `CCOCN(C(=O)CS(=O)(=O)O)c1c(C)cccc1CC`, the Potency result in [1], in experiment [2], in experiment [3], in experiment [4], in experiment [5] and in experiment [6] was “inactive” throughout. Further, the Potency entry in [7], in [8], in [9], in experiment [11], in [12] and in experiment [13] was “inactive” each time. In addition, the Potency result in experiment [14] was “inactive”. In experiment [10], the outcome was inactive.

On to `CCCCCCCCCCCCCC[n+]1ccccc1`, for which the Potency result in experiment [1], in experiment [5], in experiment [15], in experiment [9] and in experiment [14] was “inactive” in each case. In addition, the Potency in experiment [2] is 7.7 µM (active); in experiment [3], 9.69 µM (active); in experiment [4], 48.6 µM (active); in experiment [6], 54.5 µM (active); in experiment [8] it was 49 µM (active); in experiment [11] it was 56.6 µM (active). Besides, the Potency in experiment [16] was 1.37 µM (active); in [12], 19.5 µM (active); in experiment [13], 4.9 µM (active); in [18], 9.77 µM (active); in [19], 38.9 µM (active). In [17], the activity change, positive = activation is -77.5%.

Regarding `CCOC(=O)CC(C)O` (centres undefined), the Potency entry in experiment [1], in experiment [2], in experiment [3], in [4], in experiment [5] and in [6] was “inactive” throughout. Also, the Potency result in experiment [20], in [7], in experiment [8], in [9], in experiment [11] and in [16] was “inactive” in each case. For the same compound, the Potency result in experiment [12], in experiment [13], in [14], in experiment [18] and in [19] was “inactive” each time. Further, the result in [10] was inactive. In experiment [17], the activity change, positive = activation is -9.04%.

Consider `Cc1ccc2ccc3cccc4ccc1c2c34`, for which the Potency in experiment [1] was 35.5 µM (active); in experiment [5], 30.6 µM (active). The Potency result in experiment [2], in experiment [3], in experiment [4], in [6], in experiment [20] and in [7] was “inactive” each time. In addition, the Potency result in experiment [8], in experiment [9], in experiment [11] and in experiment [12] was “inactive” in each case. Besides, the outcome in experiment [10] was inactive. Further, the activity change, positive = activation in experiment [17] was -32.5%.

In the case of `Cc1cccc(C)c1NC(=O)CN1CCN(CCCC(c2ccc(F)cc2)c2ccc(F)cc2)CC1`, the Potency entry in experiment [1], in experiment [4], in experiment [5], in experiment [6], in experiment [7] and in experiment [14] was “inactive” throughout. Moreover, the Potency in experiment [2] is 23.7 µM (active); in experiment [3], 23.7 µM (active); in experiment [12], 23.9 µM (active); in experiment [13] it was 9.52 µM (active); in [18], 23.9 µM (active); in experiment [19] it was 21.3 µM (active).

For the compound `COc1cccc(OC)c1O`, the Potency result in [1], in experiment [2], in [3], in [4], in [5] and in experiment [6] was “inactive” each time. Further, the Potency result in experiment [7], in experiment [8], in experiment [9], in [11], in [12] and in [13] was “inactive” in each case. Moreover, the Potency result in experiment [14], in [18] and in experiment [19] was “inactive” in each case. In addition, the compound was classed as inactive in experiment [10].

For `CCN(CC)CCSC(=O)C(c1ccccc1)c1ccccc1`, the Potency result in [1], in [2], in [3], in [4], in [5] and in experiment [6] was “inactive” each time. For the same compound, the Potency result in experiment [7], in experiment [8], in experiment [12], in experiment [13], in [14] and in experiment [18] was “inactive” throughout. Besides, in experiment [10], the outcome was inactive.

As for `OCCN1CN(CCO)CN(CCO)C1`, the Potency entry in experiment [1], in experiment [2], in experiment [3], in experiment [4], in experiment [5] and in [6] was “inactive” each time. Besides, the Potency result in [7], in experiment [9], in experiment [11], in [12], in [13] and in [14] was “inactive” each time. The Potency result in experiment [19] was “inactive”. Besides, the call in [10] was inactive.
